# Laboratory results: PubChem BioAssay AID2129 (The Scripps Research Institute Molecular Screening Center, 2009)
# Among all 320,000 compounds or so, about 2,200 (0.69%) were called active. Many of the other results were omitted from the sample, so actives are more common in it than they were. A number with no mark means an inactive call.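 Rule for the calls: active = inhibition above the mean of all tested compounds plus 3 SD, cutoff set per campaign (cut at about 30% in these data); inactive = the rest.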
# Target: Bcl-2-like protein 1 (Homo sapiens) (UniProt Q07817)
# Sequence (Q07817 whole entry, looked up): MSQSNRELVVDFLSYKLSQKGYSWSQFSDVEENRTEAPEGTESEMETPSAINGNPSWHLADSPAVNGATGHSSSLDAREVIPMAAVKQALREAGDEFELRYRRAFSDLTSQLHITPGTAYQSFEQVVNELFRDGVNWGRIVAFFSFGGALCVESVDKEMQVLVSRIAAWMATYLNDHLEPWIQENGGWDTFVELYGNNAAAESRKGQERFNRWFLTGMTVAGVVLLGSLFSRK
# Test: inhibitors of human Bcl-xL, primary screen, biochemical, fluorescence polarization, HTS (AID 2129);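 note: 0% = DMSO wells and 100% = unlabeled Bim-BH3 peptide competitor; inhibitors lower millipolarization by displacing the labeled peptide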
# Settings: GST-Bcl-xL / FITC-Bim BH3 peptide fluorescence polarization; at 10.9 µM; active compounds read high
row,Compound,inhibition
1,CC(=O)Nc1ccc(NS(=O)(=O)c2cc(C)sc2C)cc1,1.44%
2,Cc1ccc(C(=O)NC(=S)Nc2ccccc2C)cc1,2.65%
3,NNC(=O)c1oc2nc(-c3ccccc3)cc(-c3ccco3)c2c1N,-35.7%
4,Fc1c(F)c(C(F)(F)F)c(F)c(F)c1N1CCN(c2ccc3nnc(C(F)(F)F)n3n2)CC1,3.95%
5,O=C(CC1N=C2c3ccccc3N=C(SCc3ccccc3Cl)N2C1=O)NCc1ccco1 (centres undefined),15%
6,O=C(O)c1ccccc1CSc1nc2ccccc2s1,15.6%
7,Cc1c(-c2ccccc2)nc(N)c(C#N)c1-c1cccs1,8.08%
8,COc1ccc(C(=O)C2CCCN(C(=O)c3ccc(OC)o3)C2)c(C)c1 (centres undefined),7.44%
9,N#Cc1c(-c2ccccc2)cc(-c2ccccc2)nc1SCC(=O)O,6.81%
10,CNC(=S)NNC(=O)c1oc2nc(-c3ccccc3)cc(-c3ccco3)c2c1N,30.6% (active)
11,CN(C)c1ccc(Nc2c3c4c(cccc4n(C)c2=O)C(=O)c2ccccc2-3)cc1,54.3% (active)
12,CCOc1ccccc1Nc1ccc2nonc2c1[N+](=O)[O-],-3.2%
13,O=C(C1CCC1)N1CCc2cc(S(=O)(=O)NCc3cccnc3)ccc21,1.18%
14,CCCC(C)c1nnc(NC(=O)C2CC(=O)N(c3ccc(OCC)cc3)C2)s1 (centres undefined),7.2%
15,Cc1[nH]c2ccccc2c1CCN(Cc1cccs1)C(=S)NC(C)(C)C,3.98%
16,Cc1ccc(C(=O)CCC(=O)N(C)CC(=O)Nc2c(Cl)cccc2Cl)cc1,-0.97%
17,Cc1cccc(C(=O)OCC(=O)NCC(C)C)c1O,2.99%
18,COc1ccc2[nH]c(C)c(CCN(Cc3cccs3)C(=S)Nc3ccccc3OC)c2c1,59.5% (active)
19,O=C(c1ccc(Cl)cc1)N1N=C(c2ccccn2)CC1(O)C(F)(F)F (centres undefined),-13%
20,CN1CCc2nc(SC(C(=O)O)c3ccccc3)c(C#N)c(-c3cccs3)c2C1 (centres undefined),31.4% (active)
21,CC(CCc1ccccc1)NCC(O)c1cccc([N+](=O)[O-])c1 (centres undefined),1.94%
22,CC1CCN(C(=O)COC(=O)c2cc(=O)[nH]c3ccccc23)CC1,2.08%
23,Cc1nn(-c2cc(Cl)ccc2N)c(=O)c2ccccc12,-0.7%

row,Compound,inhibition
1,CCN1CC=C2C(C#N)=C(N)C(C#N)(C#N)[C@H](c3ccoc3)[C@H]2C1,148% (active)
2,O=C1c2ccccc2-c2ncnc3c(N4CCOCC4)cc(N4CCOCC4)c1c23,48.5% (active)
3,Cc1cccc[n+]1CC(=O)c1ccccc1,2.8%
4,COc1ccc(Cc2nnc(SCC(=O)c3cccc([N+](=O)[O-])c3)n2C)cc1,3.55%
5,Cc1nc2cc(NC(=O)NCc3ccccc3)ccc2o1,-3.22%
6,CCOc1ccc(C(=O)NC2CCN(C(=O)Nc3ccccc3OC)CC2)cc1,1.4%
7,COc1ccc2nc(SCc3ccccc3)nc(C)c2c1,1.64%
8,CN(C(=O)COC(=O)CCCc1c[nH]c2ccccc12)c1c(N)n(Cc2ccccc2)c(=O)[nH]c1=O,-5.75%
9,COc1ccc(OC)c(CCNC(=O)CCn2ccc3cc(S(=O)(=O)N4CCCC4)ccc32)c1,0.09%
10,Cc1c(NC(=O)CSc2nnc(-c3cccnc3)n2N)c(=O)n(-c2ccccc2)n1C,-1.43%
11,C=C(C)C(=O)O[C@H]1C/C(C)=C\C(=O)/C=C(\C)[C@H](O)[C@@H]2OC(=O)C(=C)[C@@H]21,3.95%
12,O=C(C[n+]1cc(Br)cc2ccccc21)c1ccc(F)cc1,62.8% (active)
13,Cc1cc(C)c[n+](-c2nc3ccccc3nc2[N-]S(=O)(=O)c2cccs2)c1,5.77%
14,COc1ccc(CNc2nnnn2C)cc1,-1.64%
15,CCOC(=O)CNc1nc2ccccc2n2c(C)nnc12,4.27%
16,Cc1c(Nc2cc(N3CCCC(C)C3)c3nonc3c2[N+](=O)[O-])c(=O)n(-c2ccccc2)n1C (centres undefined),-1.91%
17,COc1ccc(C(=O)COC(=O)CNC(=O)c2cccs2)cc1Br,5.14%
18,O=C(Nc1ccccc1N1CCCC1)c1ccc(F)c(S(=O)(=O)N2CCOCC2)c1,1.14%
19,COc1ccc(S(=O)(=O)Nc2cc(C)on2)cc1NC(C)=O,3.59%
20,O=c1c2ccccc2nnn1CSc1nc2sc3c(c2c(=O)n1CC1CCCO1)CCC3 (centres undefined),-0.57%
21,Cc1cccc(OCC(=O)NCC(=O)N/N=C/c2ccc(N(C)C)cc2)c1,2.63%
22,CCOC(=O)N1CCN(S(=O)(=O)c2cc(Br)cc3c2N(C(=O)C2CC2)CC3)CC1,-4.43%
23,Cc1ccc(S(=O)(=O)C(C#N)c2nc3ccccc3nc2N2CCCC2)cc1C (centres undefined),87.6% (active)

row,Compound,inhibition
1,Fc1ccccc1/C=N/Nc1cc(N2CCCCC2)ncn1,1.94%
2,Cc1cccc(C)c1NC(=O)CN(C)C(=O)CCC(=O)c1ccccc1,7.72%
3,CS(=O)(=O)N(CC(=O)NCc1ccco1)c1ccc2c(c1)OCO2,5.67%
4,CCOc1ccc(C2C3=C(CCCC3=O)N(CC(=O)O)C3=C2C(=O)CCC3)cc1,6.72%
5,Cc1ccccc1N1C(=O)C2ON(c3ccccc3)C(c3ccncc3)C2C1=O (centres undefined),4.04%
6,CCOc1ccc2[nH]c(=O)c(CN(Cc3nnnn3CCc3ccccc3)CC3CCCO3)cc2c1 (centres undefined),0.19%
7,O=C(O)/C=C/c1ccc(S(=O)(=O)N2CCCCCC2)cc1,-3.18%
8,Cc1cc2ccccc2n1CCC(=O)O,52.5% (active)
9,CC(C)=CCCC(C)CN1CCC(n2nccc2NC(=O)c2ccccc2)CC1 (centres undefined),3.8%
10,O=C(NCCc1ccccc1)C1CCN(S(=O)(=O)c2ccc(Br)s2)CC1,2.98%
11,CNc1nc(-c2ccccc2)cc(-c2ccccc2)n1,2.12%
12,CCN(c1ccccc1)S(=O)(=O)c1ccc(OCC(=O)N2CCCC2)cc1,3.8%
13,COc1ccc(C(=O)NCC(c2ccco2)N2CCc3ccccc32)cc1OC (centres undefined),3.87%
14,Cc1ccc(-n2c(C)cc(/C=C(\C#N)C(=O)NCC3CCCO3)c2C)cc1 (centres undefined),-0.52%
15,O=C(O)CCn1c(Cc2ccccc2)nc2ccccc21,1.07%
16,COc1cc(C(=O)N2C(=O)c3cccc(N)c3C2=O)cc(OC)c1OC,11.8%
17,CCCCCN(C(=O)NC(=O)Nc1ccccc1C)S(C)(=O)=O,2.62%
18,COc1ccc(Nc2ccc([N+](=O)[O-])cn2)cn1,47.6% (active)
19,CCOC(=O)C(Cc1ccccc1)NC(=O)CCC(=O)c1ccc(OC)cc1 (centres undefined),6.1%
20,CCOC(=O)N1CCN(CC(=O)n2c(C)c(C)c3ccccc32)CC1,9.52%
21,N#CCc1c(C#N)c(N)nc(N2CCCC2)c1C#N,1.69%
22,COc1cccc(NC(=S)N(CCc2c(C)[nH]c3ccccc23)Cc2ccco2)c1,-0.26%
23,COc1ccc(Nc2cc(Cl)ccc2C(=O)O)cn1,50.8% (active)

row,Compound,inhibition
1,Cn1cnnc1SCc1nnc(-c2ccccc2Br)o1,2.35%
2,CC1CCCCC1NC(=O)/C(C#N)=C/C=C/c1ccccc1[N+](=O)[O-] (centres undefined),7.36%
3,CN(C(=O)CSc1nnc(-c2ccc3c(c2)OCO3)o1)C1CCS(=O)(=O)C1 (centres undefined),3.5%
4,O=C1CCC(=O)N1CCOP1(=O)COc2ccccc2OC1,4.75%
5,Oc1ccc2ccccc2c1N=Nc1nccs1,54.3% (active)
6,C=CCSc1nnc(N2C(=O)C(O)=C(C(=O)c3ccco3)C2c2ccc(F)cc2)s1 (centres undefined),51.8% (active)
7,Oc1ccc(-c2onc3ccc(Cl)cc23)cc1,3.11%
8,O=c1[nH]c(-c2ccccc2)c(-c2ccccc2)[nH]1,1.54%
9,Oc1[nH]c2ccc(Br)cc2c1N=Nc1nn[nH]n1,1.22%
10,N#CC1=C(N)C(C#N)(C#N)[C@H](c2ccsc2)[C@H]2COCC=C12,37.8% (active)
11,O=C(CSc1n[nH]c(-c2cccnc2)n1)Nc1ccc(Cl)cc1,2.31%
12,CC(=O)c1cnn(-c2cc(Oc3ccc(F)cc3)ncn2)c1C,2.24%
13,COCCn1c(N)c(N(Cc2ccccc2)C(=O)C2CCCCC2)c(=O)[nH]c1=O,-0.25%
14,NS(=O)(=O)c1ccc(NC(=O)COC(=O)c2c3c(nc4ccccc24)/C(=C\c2ccc4c(c2)OCO4)CCC3)cc1,34.1% (active)
15,Cc1ccc2[nH]c(C(=O)O)c(NC(=O)c3ccccc3[N+](=O)[O-])c2c1,3.72%
16,CCCN1CNC(=S)N(CCc2ccccc2)C1,-3.74%
17,O=C(NCc1ccccn1)c1ccc2nc(-c3ccco3)c(-c3ccco3)nc2c1,61.7% (active)
18,N#Cc1c(N2CCCCC2)nc(N)c2c(N)nc(SCC(=O)O)cc12,34.7% (active)
19,O=C(Nc1cc(S(=O)(=O)N2CCOCC2)ccc1OCC(F)(F)F)c1ccc(N2CCCC2=O)cc1,-2.38%
20,Cc1ccc(/C=N/NC(=O)COc2ccccc2-c2ccccc2)cc1,68.1% (active)
